In PubChem BioAssay (Tox21):
Records with an inconclusive call do not appear. The source made the active and inactive calls. Calls follow the shape of the dose curve; as a rule, active = well fitted activation curve with a large enough effect in the signal ratio in the repeat runs (not every such curve was filed as active); inconclusive = weak or mixed curves; inactive = flat fitted curve, though single readings scatter; the % refers to the signal ratio.

Assay: qHTS assay to identify small molecule agonists of the hypoxia (HIF-1) signaling pathway (AID 1224846)
Settings: HRE-bla ME-180 cells, beta-lactamase ratio, 17 h; series mostly up to 76.8 µM; activation: at the top concentration
Text: U.S. Tox21 Program National Center for Advancing Translational Sciences [NCATS] NIH Chemical Genomics Center [NCGC] U.S. Environmental Protection Agency [EPA] National Institutes of Environmental Health Sciences [NIEHS] National Toxicology Program [NTP] U.S. Food and Drug Administration [FDA] Tox21 Assay Overview: Hypoxia-inducible factor-1 (HIF-1) is the major hypoxia-regulated transcription factor that controls cellular responses to low oxygen concentration. HIF-1 is composed of two subunits: hypoxia responsive HIF-1-alpha and constitutively expressed HIF-1-beta, which is also known as aryl hydrocarbon receptor nuclear translocator. During hypoxic conditions, HIF-1-alpha heterodimerizes with HIF-1-beta and translocates into the nucleus where the HIF-1 complex binds to the hypoxia-response element (HRE) and activates expression of target genes such as VEGF (vascular endothelial growth factor). The HIF-1 pathway is essential to normal growth and development, and is involved in the pathophysiology of cancer, inflammation, and ischemia. Using a beta-lactamase reporter-gene under control of the hypoxia response element, a cell-based assay [CellSensor(TM) HRE-bla ME-180 from Life Technologies, Carlsbad, CA] was used to measure hypoxia-induced signaling. Tox21 10K library compounds were measured for their ability to induce the reporter gene activity.
Tox21 Assay Protocol Summary: HRE-bla ME-180 cells were dispensed at 2,000 cells per well in 6 uL of assay medium containing 0.5% dialyzed FBS into black wall/clear-bottom 1536-well plates using a Multidrop Combi (Thermo Scientific, Waltham, MA) dispenser. After the assay plates were incubated at 37C and 5% CO2 for 5 hrs, 23 nL of compounds dissolved in DMSO, positive controls or DMSO only was transferred to each well of the assay plate using a Pintool station (Kalypsys, San Diego, CA). The assay plates were incubated at 37C and 5% CO2 for 17 hrs. One uL of LiveBLAzerTM B/G FRET substrate (CCF4-AM) (Life Technologies) was added to each well using a Flying Reagent Dispenser (Aurora Discovery, San Diego, CA).
% is scaled to controls: 0 for no effect and ±100 for the full control effect.

Q: For `CCCCCCOc1ccc(N)cc1`, which “activation” value is on record?
A: Its value is 0.275% (inactive).

Q: Which “activation” value does the source give for `O=C1CCCc2ccccc21` here?
A: The value was -0.704% (inactive).

Q: Which “activation” value does the source give for `Cc1ccc(C=O)s1` here?
A: The value was -0.206% (inactive).

Q: For `CCCCC(CC)COC(=O)COc1cc(Cl)c(Cl)cc1Cl` (stereo not given), which “activation” value is on record?
A: The value was -1.59% (inactive).

Q: For `C1CSCCS1`, which “activation” value is on record?
A: The value was 0.17% (inactive).

Q: Which “activation” value does the source give for `COc1nc(C)nc(NC(=O)NS(=O)(=O)c2ccccc2OCCCl)n1` here?
A: Its value is 0.0439% (inactive).

Q: Which “activation” value does the source give for `CC(C)=CCC[C@](C)(O)[C@@H]1CC=C(C)CC1` here?
A: The value was -0.434% (inactive).

Q: Which “activation” value does the source give for `CCCCCCCCCCCCCCCCOP(=O)([O-])OCC[N+](C)(C)C` here?
A: The value was -1.26% [at 35.5 µM] (inactive).

Q: Which “activation” value does the source give for `N#CSCC(=O)O` here?
A: The value was -1.62% [at 35.5 µM] (inactive).

Q: With `CC1=CC(=O)CC(C)(C)C1=O` as the molecule, how does the “activation” value read?
A: The value was -0.421% (inactive).

Q: Which “activation” value does the source give for `O=C1CCCCCCCCCCC(=O)OCCO1` here?
A: The value was -0.697% (inactive).

Q: Which “activation” value does the source give for `CN1CCN(c2c(F)cc3c(=O)c(C(=O)O)cn4c3c2SCC4)CC1` here?
A: The value was -0.624% [at 35.5 µM] (inactive).

Q: With `CCCc1c2oc(C(=O)O)cc(=O)c2cc2c(=O)cc(C(=O)O)n(CC)c12` as the molecule, how does the “activation” value read?
A: The value was 0.0449% [at 35.5 µM] (inactive).

Q: Which “activation” value does the source give for `CC(C)C(=O)OC/C=C/c1ccccc1` here?
A: The value was -1.41% (inactive).

Q: Which “activation” value does the source give for `CCN(CC)C(=O)N(CC)CC` here?
A: Its value is -1.42% (inactive).

Q: With `CCCCc1ccc2nc(NC(=O)OC)[nH]c2c1` as the molecule, how does the “activation” value read?
A: The value was 1.6% [at 35.5 µM] (inactive).

Q: Which “activation” value does the source give for `Nc1cccc(S(=O)(=O)O)c1` here?
A: The value was -0.232% (inactive).

Q: With `CCC/C=C/CO` as the molecule, how does the “activation” value read?
A: Its value is -1.36% (inactive).

Q: For `CCCCCCCCCC/C=C/C#N`, which “activation” value is on record?
A: Its value is -0.914% (inactive).

Q: Which “activation” value does the source give for `CC(=O)O[C@H]1CC[C@@]2(C)C(=CC[C@@H]3[C@@H]2CC[C@]2(C)C(C(C)=O)=CC[C@@H]32)C1` here?
A: The value was 5.09% [at 35.5 µM] (inactive).

Q: With `CCCCNc1cc(C(=O)O)cc(S(N)(=O)=O)c1Oc1ccccc1` as the molecule, how does the “activation” value read?
A: The value was -1.64% [at 35.5 µM] (inactive).

Q: For `CC(=O)N[C@@H](CC(C)C)C(=O)O`, which “activation” value is on record?
A: The value was -1.55% [at 35.5 µM] (inactive).

Q: For `N#Cc1ccc(C(c2ccc(C#N)cc2)n2cncn2)cc1`, which “activation” value is on record?
A: The value was -0.294% [at 35.5 µM] (inactive).

Q: Which “activation” value does the source give for `C=CCCC=C` here?
A: The value was 1.27% (inactive).

Q: With `CCC(=O)c1ccc2c(c1)N(CCCN(C)C)c1ccccc1S2` as the molecule, how does the “activation” value read?
A: The value was -1.47% [at 35.5 µM] (inactive).

Q: For `CC/C=C\CCOC(=O)C(C)C`, which “activation” value is on record?
A: The value was -0.24% (inactive).

Q: For `NCCCN1CCN(CCCN)CC1`, which “activation” value is on record?
A: The value was -0.344% (inactive).

Q: For `O=C(O[C@@H](C(=O)O)[C@@H](OC(=O)c1ccccc1)C(=O)O)c1ccccc1`, which “activation” value is on record?
A: The value was -1.14% (inactive).

Q: For `NCCC(O)(P(=O)(O)O)P(=O)(O)O`, which “activation” value is on record?
A: Its value is -0.633% [at 35.5 µM] (inactive).

Q: With `CCCC(CCC)(C(=O)OCC)C(=O)OCC` as the molecule, how does the “activation” value read?
A: Its value is 0.224% [at 35.5 µM] (inactive).

Q: For `O=C(C(Cl)Cl)N1CCOC12CCCCC2`, which “activation” value is on record?
A: Its value is -0.364% (inactive).

Q: Which “activation” value does the source give for `CC1=C2[C@H](/C=C(\C)C(=O)O)CC[C@@H](C)[C@H]2CC1` here?
A: Its value is 0.976% (inactive).

Q: For `O=C(O)C(=O)Cc1c[nH]c2ccccc12`, which “activation” value is on record?
A: The value was -0.501% (inactive).

Q: With `C[C@@H]1CN(c2c(F)c(N)c3c(=O)c(C(=O)O)cn(C4CC4)c3c2F)C[C@H](C)N1` as the molecule, how does the activation read?
A: Its activation is 0.203% [at 15.8 µM] (inactive).

Q: With `COc1ccc2nc(NC(=O)Nc3ccccc3)sc2c1` as the molecule, how does the “activation” value read?
A: The value was 0.494% [at 35.5 µM] (inactive).

Q: For `CC(C)C[C@H](NC(=O)OCC1c2ccccc2-c2ccccc21)C(=O)O`, which “activation” value is on record?
A: The value was 2.48% (inactive).

Q: For `Cc1ccccc1C(=O)Nc1ccc(C(=O)N2CCCC(O)c3cc(Cl)ccc32)c(C)c1` (stereo not given), which “activation” value is on record?
A: The value was 0.849% [at 35.5 µM] (inactive).

Q: With `COC(=O)/C=C(/C)N` as the molecule, how does the “activation” value read?
A: Its value is 0.0283% [at 35.5 µM] (inactive).

Q: Which “activation” value does the source give for `OC[C@H]1O[C@@H](O[C@H]2[C@H](O)[C@@H](O)[C@H](O)O[C@@H]2CO)[C@H](O)[C@@H](O)[C@H]1O` here?
A: The value was -0.819% (inactive).

Q: For `NC(=O)Cc1cccc(C(=O)c2ccccc2)c1N`, which “activation” value is on record?
A: Its value is -0.979% [at 35.5 µM] (inactive).
